This experiment relates to PPARg homodimer (NR concentration 180 nM). As to the kind of experiment: PBM binding z-score (relative to random genomic background probes); higher = stronger binding; sequences stand for … in GC…GCGATTGACAGCGTAGAATGAAGG
A digest of the protocol:
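Ligand-free nuclear receptor dimers were bound for 1 h to custom Agilent 4×180K protein-binding microarrays. Detection used antibodies against each partner (one per run). Binding z-scores rest on regression-normalized fluorescence, with random background probes as the reference.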
With CCGACTGGGGAAAAGGTTACCATACTCAGTACGA, the PBM binding z-score came to 1.18.

CAAACGAGGGCATGAGTTGATAGCAAATGCCGAT: the PBM binding z-score stood at 0.909.

The sequence TTACCAAAGTGAGCTGAGGTCGTTGATCCAACTC displayed a PBM binding z-score of -0.866.

TCGAGTAGGTTAGTGGCATTCAGAATGGCGTCGA had a PBM binding z-score of 0.509.

Take CCAGACAGGTGAGAAGGTAATTCAGCCTCGATTA: the PBM binding z-score came to 0.321.

CGTCCAAGGTCAGCAGGTCAGTGTAAGCGACGTG gave a PBM binding z-score of 2.97.

Turning to GCAGACAGGTGAAACGAAGGTAACTCAGGGTGGC, the PBM binding z-score was -0.228.

On to GCGATTGGGGCATCAGCAGGTTACCATAACTTAA, for which the PBM binding z-score was 0.245.

For the sequence CCTTACGGGTCACTCCGGGTTATAGCATCGGAGT, the PBM binding z-score is 1.92.

For the sequence CCTAGCAGGCCTATCTGGGTCACTCAAGGCTTGA, the PBM binding z-score amounted to 0.541.

On to ACTCGGAGCACAAAGGTCAGAGCTACGCCAGTGA, for which the PBM binding z-score amounted to 2.92.

In turn, AGAGTGAGGTTAAGATCAGGGAAACAGAATACAT registered a PBM binding z-score of 1.63.

As to CAAACTAGGTCGCGAAAGGTCAAAGTCGAATGAC, the PBM binding z-score was 3.65.

CAAACTAGGTCTAAGGTCAAAGTCGAGCCAACCA registered a PBM binding z-score of 2.46.

As for GATACAGGGTCAAGGCCAGAGTTCGCGTATTGAT, the PBM binding z-score stood at 2.3.

On to CCTACTAGGCCACGAAAGGTCATTGATTCAGTGA, for which the PBM binding z-score stood at 3.43.

Turning to AGAATGAGGTTAAGATCAGGGACACAGAATACAT, the PBM binding z-score is 1.01.

The sequence TCTTGTAGATCTAGCAGGTTAAGAAAGCCTGAGT had a PBM binding z-score of -0.214.

CCGAGTAGGTTATAGGGCATTCAGGCAACGGTGA: the PBM binding z-score was 1.05.

Regarding TAGCCTAGGTCTTTCAGGGGCCAGTATAGAAAGC, the PBM binding z-score is -0.27.

Turning to CCTGGTAGGTCAATGGTCAGCTAAAGCAGCTCGC, the PBM binding z-score was 2.06.

On to CCTACTGTGCCAAGGTCATTGATCAGTCAAAGCA, for which the PBM binding z-score stood at 2.81.

Source of the values: the supplement of paper PMC6555819.
